From the supplement of paper PMC12494721
Where a name gives a salt, the structure may show the parent alone.

How the values were obtained:
Conditions in all cases: incubation time: 27 h, anaerobic, 37 °C;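 for the amine columns active = adjusted P below 0.05 in both replicates with a change the same way and a mean fold change under 0.8 or over 1.25; inactive = the rest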
[1] = system: Clostridium sporogenes DSM 1664; test: growth (OD595) fold change vs plate DMSO controls (fold change (ratio)); higher = more growth
Summary of the method: (§1)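 Each value is the mean of 2 biological replicates, and fold changes above 1.5 were set to NA. The underlying readings were taken at 595 nm from shaken anaerobic mGAM cultures in 96-well plates after 27 h at 37 °C. They were blank-subtracted, corrected for compound background using 20 µM compound solutions in water, and converted to OD with a calibration factor of 5. Growth is the fold change relative to the median of the plate DMSO controls.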

Escherichia coli IAI1 [2] = test: as above
Summary of the method: as §1

[3] = system: Klebsiella aerogenes DSM 30053; test: as above
Summary of the method: as §1

[4] = system: Ruminococcus gnavus DSM 108212; test: as above
Summary of the method: as §1

[5] = system: Klebsiella aerogenes DSM 30053; test: fold change of Histamine concentration vs plate DMSO controls (fold change (ratio)); higher = more amine produced, active = hit call of the paper (significant change in both replicates, either direction)
Summary of the method: (§2)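 Using LC–triple-quadrupole MS with dynamic MRM, amines were quantified against external calibration curves and corrected for drift within each batch. Samples were whole anaerobic mGAM cultures of four gut strains, grown 27 h at 37 °C from OD 0.1 before 1:1 dilution, extracted with cold acetonitrile/methanol containing 0.1% formic acid and centrifuged. Compounds were present at 20 µM final (sweeteners at 50 µM final). The numbers are fold changes versus plate DMSO controls, each the mean of 2 biological replicates.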

[6] = system: Clostridium sporogenes DSM 1664; test: fold change of Tryptamine concentration vs plate DMSO controls (fold change (ratio)); higher = more amine produced, active = hit call of the paper (significant change in both replicates, either direction)
Summary of the method: as §2

[7] = system: Ruminococcus gnavus DSM 108212; test: as above
Summary of the method: as §2

Escherichia coli IAI1 [8] = test: fold change of Putrescine concentration vs plate DMSO controls (fold change (ratio)); higher = more amine produced, active = hit call of the paper (significant change in both replicates, either direction)
Summary of the method: as §2

[9] = system: Klebsiella aerogenes DSM 30053; test: as above
Summary of the method: as §2

Escherichia coli IAI1 [10] = test: fold change of Cadaverine concentration vs plate DMSO controls (fold change (ratio)); higher = more amine produced, active = hit call of the paper (significant change in both replicates, either direction)
Summary of the method: as §2

[11] = system: Klebsiella aerogenes DSM 30053; test: as above
Summary of the method: as §2

[12] = system: Ruminococcus gnavus DSM 108212; test: fold change of 2-Phenylethylamine concentration vs plate DMSO controls (fold change (ratio)); higher = more amine produced, active = hit call of the paper (significant change in both replicates, either direction)
Summary of the method: as §2

| Compound | growth [1] | growth (Escherichia coli IAI1 [2]) | growth [3] | growth [4] | fold change of Histamine concentration [5] | fold change of Tryptamine concentration [6] | fold change of Tryptamine concentration [7] | fold change of Putrescine concentration (Escherichia coli IAI1 [8]) | fold change of Putrescine concentration [9] | fold change of Cadaverine concentration (Escherichia coli IAI1 [10]) | fold change of Cadaverine concentration [11] | fold change of 2-Phenylethylamine concentration [12] |
| --- | --- | --- | --- | --- | --- | --- | --- | --- | --- | --- | --- | --- |
| CC(C)c1c(C(=O)Nc2ccccc2)c(-c2ccccc2)c(-c2ccc(F)cc2)n1CC[C@@H](O)C[C@@H](O)CC(=O)O [Atorvastatin] (20 µM) | 1.02 | 1.03 | 1 | 1.28 | 1.15 (inactive) | 1.01 (inactive) | 1 (inactive) | 1.01 (inactive) | 1.02 (inactive) | 0.984 (inactive) | 0.998 (inactive) | 1.02 (inactive) |
| CC1(C)O[C@@H]2C[C@H]3[C@@H]4C[C@H](F)C5=CC(=O)C=C[C@]5(C)[C@H]4[C@@H](O)C[C@]3(C)[C@]2(C(=O)CO)O1 [Flunisolide] (20 µM) | 0.942 | 0.993 | 1.03 | 0.998 | 0.949 (inactive) | 1.03 (inactive) | 1.19 (inactive) | 1.05 (inactive) | 1.05 (inactive) | 1.07 (inactive) | 1.09 (inactive) | 1.51 (inactive) |
| Cc1ccc(N(CC2=NCCN2)c2cccc(O)c2)cc1 [Phentolamine hydrochloride] (20 µM) | 1.07 | 1 | 0.871 | 0.765 | 0.97 (inactive) | 1.03 (inactive) | 1 (inactive) | 1.05 (inactive) | 0.981 (inactive) | 0.652 (active) | 0.993 (inactive) | 1.01 (inactive) |
| CC(C)(C)NCC(O)COc1cccc2c1CC(O)C(O)C2 (configuration not stated) [Nadolol] (20 µM) | 1.08 | 0.986 | 1.03 | 0.969 | 0.981 (inactive) | 1.08 (inactive) | 1.02 (inactive) | 1.06 (inactive) | 0.988 (inactive) | 1 (inactive) | 1 (inactive) | 0.971 (inactive) |
| O=C1[C@@H]2[C@H]3CC[C@H](C3)[C@@H]2C(=O)N1CCCCN1CCN(c2ncccn2)CC1 [Tandospirone] (20 µM) | 0.973 | 1.04 | 1.03 | 1.06 | 0.981 (inactive) | 0.992 (inactive) | 1.01 (inactive) | 0.989 (inactive) | 0.995 (inactive) | 1 (inactive) | 0.997 (inactive) | 1.06 (inactive) |
| CCOc1ccccc1OCC1CNCCO1 (configuration not stated) [Viloxazine hydrochloride] (20 µM) | 0.836 | 0.991 | 0.986 | 0.675 | 0.986 (inactive) | 1.03 (inactive) | 0.572 (active) | 1.06 (inactive) | 1 (inactive) | 0.971 (inactive) | 0.992 (inactive) | 0.696 (active) |
| CN1CCN2c3ncccc3Cc3ccccc3C2C1 (configuration not stated) [Mirtazapine] (20 µM) | 1.09 | 1.01 | 1 | 1.11 | 0.963 (inactive) | 1.12 (inactive) | 1.06 (inactive) | 0.964 (inactive) | 0.983 (inactive) | 0.984 (inactive) | 1.02 (inactive) | 1.04 (inactive) |
| C#C[C@]1(O)CC[C@H]2[C@@H]3CCC4=C(CCC(=O)C4)[C@H]3CC[C@@]21C [Norethynodrel] (20 µM) | 0.978 | 1.04 | 1 | 1.02 | 1.03 (inactive) | 0.936 (inactive) | 1.03 (inactive) | 1.04 (inactive) | 1.03 (inactive) | 0.979 (inactive) | 1.01 (inactive) | 0.989 (inactive) |
| CC(C)(Sc1cc(C(C)(C)C)c(O)c(C(C)(C)C)c1)Sc1cc(C(C)(C)C)c(O)c(C(C)(C)C)c1 [Probucol] (20 µM) | 1.03 | 1.06 | 1.03 | 1.15 | 0.921 (inactive) | 1.02 (inactive) | 1.01 (inactive) | 1.04 (inactive) | 0.983 (inactive) | 0.921 (inactive) | 1.01 (inactive) | 1.01 (inactive) |
| CC(=O)OC[C@H]1O[C@@H](n2ncc(=O)[nH]c2=O)[C@H](OC(C)=O)[C@@H]1OC(C)=O [Azaribine] (20 µM) | 1.22 | 1.01 | 1 | 1.18 | 0.978 (inactive) | 0.997 (inactive) | 0.988 (inactive) | 1.05 (inactive) | 1.04 (inactive) | 0.944 (inactive) | 1.02 (inactive) | 0.96 (inactive) |
| COc1c(O)cc2c(c1O)[C@@H]1O[C@H](CO)[C@@H](O)[C@H](O)[C@H]1OC2=O [Bergenin] (20 µM) | 0.966 | 1.05 | 1.11 | 1.05 | 0.891 (inactive) | 1.01 (inactive) | 1.06 (inactive) | 0.97 (inactive) | 0.997 (inactive) | 0.93 (inactive) | 1.03 (inactive) | 1.05 (inactive) |
